High-throughput results as filed in PubChem BioAssay.
In the library only some 1.3% were active in any assay of this set; here they are far more common.
TSHR antagonist = human thyrotropin receptor antagonism; activity change, negative = inhibition, % at 11.5 µM; P16473; TSHR-expressing cells, TSH-stimulated cAMP HTRF, 2 h; stronger effect = lower value; AID 504810; hit rate 0.2% among 330,000;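 active = activity change below a set negative limit, meaning inhibition stronger than a set level, cut at about -70% in these data; inconclusive = activity change between two set negative limits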; also: % is scaled to controls: 0 for no effect and ±100 for the full control effect
Target sequence (P16473 whole entry, looked up): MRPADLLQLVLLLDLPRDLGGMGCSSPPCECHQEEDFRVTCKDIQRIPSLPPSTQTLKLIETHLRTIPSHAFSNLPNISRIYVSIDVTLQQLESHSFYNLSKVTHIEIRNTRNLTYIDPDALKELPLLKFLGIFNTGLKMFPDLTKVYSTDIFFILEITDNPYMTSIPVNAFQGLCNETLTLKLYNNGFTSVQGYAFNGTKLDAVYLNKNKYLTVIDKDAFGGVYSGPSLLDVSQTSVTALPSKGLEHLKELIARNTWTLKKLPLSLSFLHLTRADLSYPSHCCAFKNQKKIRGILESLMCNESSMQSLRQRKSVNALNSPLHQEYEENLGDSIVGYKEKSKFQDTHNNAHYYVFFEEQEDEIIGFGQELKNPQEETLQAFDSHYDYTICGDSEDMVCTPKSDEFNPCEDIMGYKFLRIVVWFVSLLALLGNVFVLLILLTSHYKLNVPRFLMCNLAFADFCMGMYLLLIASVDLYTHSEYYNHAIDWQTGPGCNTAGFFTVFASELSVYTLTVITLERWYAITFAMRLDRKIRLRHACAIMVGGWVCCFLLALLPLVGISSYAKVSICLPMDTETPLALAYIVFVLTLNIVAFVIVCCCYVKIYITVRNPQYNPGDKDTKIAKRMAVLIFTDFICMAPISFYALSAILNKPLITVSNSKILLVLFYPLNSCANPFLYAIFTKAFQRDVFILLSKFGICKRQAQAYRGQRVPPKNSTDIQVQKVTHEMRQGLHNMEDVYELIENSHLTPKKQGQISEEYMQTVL
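Cell-based HTRF cAMP assay; TSHR cells + compound, TSH EC80 (4nM final), 2 h, 37 deg C. Lysis with anti-cAMP cryptate and cAMP-d2, 30 min RT, read 665/620 nm.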
RXFP1 agonist = activates the human relaxin receptor RXFP1; hit rate 0.3% among 370,000; Potency, µM (titrated, usually from 57.5 µM), for inactives: top-dose activation, usual class: activators; Q9HBX9; HEK293T-RXFP1 cAMP TR-FRET, 30 min; response scale: percent of porcine relaxin response, buffer zero; AID 2676; active = well fitted activation curve with a large enough effect; inconclusive = small, poorly fitted or top-dose-only effect; also: potency is read from the fitted curve at half-maximal effect; % is scaled to controls: 0 for no effect and ±100 for the full control effect; nearly all actives have a fitted effect of over 60% in size
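HEK293T cells stably expressing RXFP1 were pretreated with the PDE4 inhibitor Ro 20174, exposed to compounds for 30 min at 37C, lysed, and cAMP was read by TR-FRET. Data normalized to buffer (basal) and 29 nM porcine relaxin (100%).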
gsp agonist = gsp mutant agonism; Potency, µM (top dose mostly 76.9 µM), inactives show at the top dose activation (cAMP increase), hits mostly activators; gsp mutant cells, cAMP HTRF, 30 min; hit rate 0.13% among 340,000; AID 624287; active = well fitted activation curve with a large enough effect; inconclusive = small, poorly fitted or top-dose-only effect, or another doubt; inactive = no such curve, though single readings can be large or run the other way; cell line not stated here;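 also: phosphodiesterase inhibitor Ro 20-1724 added with compounds to block cAMP breakdown; potency is read from the fitted curve at half-maximal effect; nearly all actives have a fitted effect of over 60% in size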
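Cells stably selected in G418 were plated at 2000/well, grown 16-24 hr, then given compounds in DMSO with the PDE inhibitor […] (300 uM solution added) for 30 min at 37C; cAMP was read by HTRF.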
pAkt inh = Akt phosphorylation inhibition; activity change, % for hits at 50 µM; hit rate 0.32% among 360,000; AID 651550; Neuro2A IGF-stimulated pAkt S473 HTRF, 20 min; stronger effect = lower value; in the data active = activity change below about -80%; inconclusive = mostly about -51% to -80%; also: % is scaled to controls: 0 for no effect and ±100 for the full control effect
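Neuro2A cells in DMEM with 0.5% FBS, overnight at 37 deg C, given compound at single 50 µM final, then IGF (6 nM final) for 20 min at 37 deg C. Lysed; phospho-Akt Ser473 by HTRF after 24 h, 665/615 ratio.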
RXFP1 antagonist = blocks the human relaxin receptor RXFP1. HEK293-RXFP1, relaxin-stimulated cAMP HTRF, 30 min; stronger effect = lower value. activity change, negative = inhibition, % at 57.5 µM. hit rate 0.59% among 350,000. AID 1259400;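 active = activity change of -60% or lower, but not beyond a set lower limit; inconclusive = change between -60% and -40%, or beyond the set limit; inactive = change above -40%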; also: % is scaled to controls: 0 for no effect and ±100 for the full control effect
gsp antagonist = gsp mutant antagonism; gsp-mutant cells, cAMP HTRF, 30 min; Potency, µM (titrated, usually from 76.9 µM), for inactives: at the top dose activity change, negative = inhibition, most hits filed as inhibitors; hit rate 0.4% among 340,000; AID 624288; calls by dose curve; cell line not stated here;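 also: intracellular cAMP measured with PDE inhibitor Ro 20-1724 present during compound exposure; potency is read from the fitted curve at half-maximal effect; % is scaled to controls: 0 for no effect and ±100 for the full control effect; nearly all actives have a fitted effect of over 65% in size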
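HTRF cAMP measurement after 30 min RT detection following 30 min, 37C compound treatment alongside […] (added as 300 uM solution) in G418-selected cells seeded at 2000/well and grown 16–24 h.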
* = called active by the depositor; i = inactive; ? = inconclusive; / = no result shown; ! = a repeat was not active; [ ] = dose if it differs, or a comment.

SMILES	TSHR antagonist	RXFP1 agonist	gsp agonist	pAkt inh	RXFP1 antagonist	gsp antagonist
CCN1C(=O)C(=C2C=C(C)N(Cc3ccco3)C(C)=C2)C(=O)N(CC)C1=S	-5	28µM*	?	i	19	21%
Nc1c2c(nc3ccccc13)CCN(Cc1ccccc1)C2	6	0%	21%	i	-3	-11%
CCN(CC)C(=O)[C@@H]1C=C2c3cccc4[nH]cc(c34)C[C@H]2N(C)C1	/	/	/	/	8	/
NS(=O)(=O)c1cc(C(=O)OCC(=O)Nc2ccc3[nH]c(=O)[nH]c3c2)ccc1Cl	-7	0%	-24%	i	13	14%
COc1ccc(S(=O)(=O)N(C)C[C@H]2OCCCC[C@@H](C)Oc3ccc(N(C)C)cc3C(=O)N([C@H](C)CO)C[C@@H]2C)cc1	/	/	-46%	i	4	/
C1CN2CCC1CC2	/	/	/	/	-8	/
O=C1NC(=O)N(Cc2ccco2)C(=O)/C1=C/c1ccc(-c2cccc([N+](=O)[O-])c2)o1	-9	2%	2%	i	-67*	-6%
CCN(CC)C(=O)c1ccc(NC(=O)CCn2nc(-c3ccc(C)cc3)c3ccccc3c2=O)cc1	/	1%	/	/	-79*	/
CC(C)N1C(=O)/C(=C/C=C/c2ccco2)C(=O)N(Cc2ccco2)C1=O	-8	0%	-14%	i	-77*	?
O=C(C1CC(=O)N(C2CCCCC2)C1)N1CCC2(CC1)OCCO2 (stereo not given)	-2	0%	-11%	-110%*	-6	11%
Cc1cccc(OCCn2cccc2/C=C2/C(=O)NC(=O)N(Cc3ccco3)C2=O)c1	5	1%	17%	i	-68*	?
CN1C(=O)/C(=C/c2cccn2-c2ccc3ccccc3c2)C(=O)NC1=S	5	2%	1%	i	-97*	9%
O=C1CC(C(=O)N2CCC3(CC2)OCCO3)CN1CCc1ccccc1 (stereo not given)	-15	5%	11%	i	-5	-1%
CC[C@@]1(O)C(=O)OCc2c1cc1n(c2=O)Cc2cc3c(NC(=O)CN)cccc3nc2-1	19	14µM*	10%[15.4 µM]	i	6	10%
CC(C)(Oc1ccc(Cl)cc1)C(=O)OCC(=O)N1CCN(c2ccccc2)CC1	-24	0%	-2%	i	-23	13%
Cc1ccc(C(=O)Nc2ccncc2)cc1S(=O)(=O)N1CCCCC1	/	/	-29%	i	1	/
COc1ccc(OC)c(CNC(=O)CCS(=O)(=O)c2ccc3c(c2)oc(=O)n3C)c1	-10	3%	?	i	15	6%
C[C@H](CO)N1C[C@H](C)[C@H](CN(C)C(=O)N[C@H](C)c2ccccc2)OCc2ccccc2-c2c(n(C)c3ccccc23)C1=O	/	/	-34%	i	-1	/
CC(=NCCc1ccccc1)c1c(O)n(C)c(=O)n(C)c1=O	1	5%	8%[15.4 µM]	i	18	-5%
C[C@@H]1O[C@@H](O[C@@H]2C=C3CCC4C(CC[C@]5(C)[C@@H](c6ccc(=O)oc6)CC[C@]45O)[C@@]3(C)CC2)[C@H](O)[C@H](O)[C@H]1O (stereo not given in full)	-74*	-1%	/	i	/	-1%
Cc1ccc(/C=C2/C(=O)NC(=O)N(CCc3ccc(F)cc3)C2=O)o1	7	4%	2%	i	-73*	3%
CN(C)c1ccc(/C=C/C=C/c2sc3ccccc3[n+]2C)cc1	-13	-17%	-122%	i	?	28µM*
O=c1[nH]c(=S)[nH]c(O)c1N=Nc1ccc(S(=O)(=O)N2CCc3ccccc32)cc1	-21	0%	2%[15.4 µM]	i	-100*	-31%
C[n+]1ccc(-c2ccccc2)c2ccccc21	3	0%	/	i	/	5%
O=C1NC(=O)N(Cc2ccccc2)C(=O)/C1=C/C=C/c1ccco1	-5	-3%	19%	i	?	50µM*
